Sampled rows, rich in hits. Any-hit rate of the full collection: about 3.8%.
Nrf2 ARE act: Nrf2 pathway activation; AREc32 ARE-luciferase reporter (MCF7-derived line), luminescence, 24 h; Potency, µM (top dose mostly 46.1 µM), inactives show at the top dose activation, actives largely listed as activators; actives 0.31% (n = 410,000); AID 624171; also: % of control where 0% means no effect; nearly all actives have a fitted effect of over 65% in size
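ARE activation measured as luciferase luminescence (Steady-Glo, 30 min RT) in AREc32_Fluc cells after 24 hr compound exposure at 37 deg C, 5% CO2; cells seeded overnight at 1000/well in OPTI-MEM, 5% FBS.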
A549 viability: counter-screen for Nrf2 inhibitors: cytotoxicity in A549 cells; A549 ARE-Fluc cells, CellTiter-Fluor viability, 18-24 h; Potency, µM (series often up to 46 µM), for inactives: top-dose activity change, negative = cytotoxicity, most hits filed as inhibitors; actives 0.16% (n = 390,000); also: % is scaled to controls: 0 for no effect and ±100 for the full control effect
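Cytotoxicity counterscreen: CellTiter-Fluor fluorescence was measured in A549 ARE_Fluc cells after 18-24 h of compound exposure in a concentration series. The subsequent BugLite luminescent read reports ARE-luciferase activity.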
ELG1 repair inh: blocks ELG1-dependent DNA repair in HEK293T cells; actives 2.3% (n = 330,000); Potency, µM (highest dose often 46.1 µM), without a hit: at the top dose activity change, negative = inhibition, usual class: inhibitors; AID 504467; HEK293T ELG1-luciferase reporter, luminescence, 16 h; DNA damage induced by 5-fluorouridine; also: % is scaled to controls: 0 for no effect and ±100 for the full control effect; nearly all actives have a fitted effect of over 55% in size
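HEK293T cells expressing luciferase-tagged ELG1 (2,000/well) received 5-Fluorouridine plus compound or DMSO for 16 hr at 37 °C. Luciferase was read by ONE-Glo luminescence after 30 min at room temperature.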
IDH1 R132H inh: inhibitors of human mutant IDH1 R132H; O75874; IDH1-R132H enzyme, NADPH consumption, diaphorase/resazurin fluorescence; Potency, µM (doses to about 76.6 µM), inactives show at the highest dose activity change, negative = inhibition, most hits filed as inhibitors; actives 0.093% (n = 390,000); AID 602179; also: % is scaled to controls: 0 for no effect and ±100 for the full control effect; nearly all actives have a fitted effect of over 65% in size
Target sequence (O75874 whole entry R132H, stated change not applied): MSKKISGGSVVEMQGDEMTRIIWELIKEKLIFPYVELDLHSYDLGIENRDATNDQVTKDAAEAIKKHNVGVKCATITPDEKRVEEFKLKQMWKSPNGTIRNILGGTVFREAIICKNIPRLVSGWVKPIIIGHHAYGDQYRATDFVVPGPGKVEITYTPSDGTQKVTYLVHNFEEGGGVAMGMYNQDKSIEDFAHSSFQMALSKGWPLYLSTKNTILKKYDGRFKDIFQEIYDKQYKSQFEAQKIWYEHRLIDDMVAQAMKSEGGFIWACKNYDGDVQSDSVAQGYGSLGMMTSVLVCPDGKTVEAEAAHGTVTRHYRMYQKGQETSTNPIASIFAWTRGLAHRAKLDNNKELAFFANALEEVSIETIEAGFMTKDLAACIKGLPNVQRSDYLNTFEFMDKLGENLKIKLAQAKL
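IDH1-R132H (0.5 ug/mL) preincubated 30 min with compound, then NADPH (0.016 mM) and alpha-KG (2 mM) added; 80 min at RT, pH 7.5. Remaining NADPH coupled via diaphorase/resazurin to fluorescence (540/590 nm); concentration-response curves normalized to no-enzyme control.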
Nrf2 block: Nrf2 pathway inhibition; AID 504444; A549 ARE-Fluc reporter, luciferase luminescence, 18-24 h; Potency, µM (doses to about 46 µM), without a hit: at the top dose activity change, negative = inhibition, hits mostly inhibitors; actives 2.1% (n = 360,000); also: % is scaled to controls: 0 for no effect and ±100 for the full control effect; nearly all actives have a fitted effect of over 60% in size
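A549 ARE_Fluc cells (5000/well, 5% FBS OPTI-MEM) pre-incubated 2 h, then treated with compounds 18-24 h at 37C/5% CO2 in concentration-response. CellTiter-Fluor viability read first; BugLite luciferase luminescence after 15 min at room temperature gives Nrf2 activity.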
* = called active by the depositor; u = inconclusive; x = not tested or not shown; [ ] = another dose, or the depositor's remark. Calls follow the shape of the dose curve; as a rule, active = well fitted curve in the direction sought with a large enough effect; inconclusive = small, poorly fitted or top-dose-only effect, or another doubt; inactive = no such curve, though single readings can be large; an effect the other way counts as inactive or inconclusive. Potency is read from the fitted curve at half-maximal effect.

SMILES	Nrf2 ARE act	A549 viability	ELG1 repair inh	IDH1 R132H inh	Nrf2 block
CCN(CC)S(=O)(=O)c1ccc(N2CCOCC2)c(NC(=O)Cc2ccccc2F)c1	-0.7%	3.2%	18.4µM*	-2.5%	-0.7%
CN(C)/N=C/C=C1\CCC/C(=C/c2cccs2)C1=O	10µM*	0.4%	u	19.7%	u
O=C(Oc1cccc(/C=N/Nc2nc(Nc3ccccc3)nc(N3CCOCC3)n2)c1)c1ccco1	8.7%	22.3%	9.2µM*	3.7%	-14.8%
O=C(/C=C/c1ccc(-c2ccccc2[N+](=O)[O-])o1)c1ccc(Br)cc1	2.51µM*	-0.4%	0.0%	-6.0%	-7.5%
C[C@@H]1CC=C[C@H]2[C@H]1C(=O)N(Cc1ccccc1)[C@H]2c1ccc(F)c(Br)c1	x	x	2.9%	x	x
Cc1cccc(N2CCN(c3ncnc4onc(-c5ccc(F)cc5)c34)CC2C)c1 (stereo not drawn)	9.0%	9.1%	x	-16.1%	24.1%
COc1cccc(/C=C/C(=O)c2ccc[nH]2)c1	15.8µM*	-1.5%	u	7.4%	u
CC(C)c1ccc(NC2CCCN(C(=O)c3n[nH]c4c3CCC4)C2)cc1 (stereo not drawn)	0.4%	-8.6%	u	-7.7%	10.3µM*
CCc1ccc(NC(=O)N2CCN(c3nnc(C)c4c(C)n(-c5ccc(Cl)cc5)nc34)CC2)cc1	2.7%	u	x	x	u
CC1(C)CC(NNCCC#N)=CC(=[N+]2CCCC2)C1	0.2%	-6.9%	-5.7%	4.9%	13.4%
O=C(O)c1ccccc1Nc1ccc([N+](=O)[O-])c2nonc12	0.2%	18.4µM*	20.3%	3.7%	-21.5%
COc1ccc(Cl)cc1NC(=O)Cn1cc(C(=O)c2ccncc2)c(=O)c2cc(C)ccc21	0.7%	9.8%	x	-8.9%	x
CCc1ccc(-c2nn(CC(=O)Nc3ccccc3)c3c2cnc2ccc(F)cc23)cc1	5.2%	-3.3%	x	9.1%	u
CCOc1ccc2[nH]c3c(N4CCN(c5ccccn5)CC4)ncnc3c2c1	-0.6%	-18.0%	16.4µM*	8.6%	x
COc1cc(/C=C2\SC(=O)N(c3cccc(Cl)c3)C2=O)cc([N+](=O)[O-])c1O	-1.0%	13µM*	-3.2%	22.3%	u
CCC(=O)N(CCC(Cc1ccccc1)c1ccco1)Cc1ccco1 (stereo not drawn)	4.0%	-17.7%	-5.7%	0.8%	16.4µM*
CCOC(=O)N1CCC(NC(=O)CS(=O)(=O)Cc2nc(-c3cccc(Cl)c3)oc2C)CC1	-0.1%	4.9%	14.6µM*	-0.9%	-14.9%
COc1ccccc1C(=O)Nc1nc2ccccc2s1	-6.1%	3.1%	u	17.7%	6.51µM*
Cn1cc(/C=C(\C#N)C(=O)Nc2ccccc2O)c2ccccc21	11.7%	-26.6%	8.2µM*	4.8%	0.4%
CCOc1ccccc1-n1nnc(-c2nc(-c3ccccc3C)no2)c1C	3.9%	7.5%	x	-2.8%	u
O=C1Cc2cc(S(=O)(=O)N3CCN(c4ccc(F)cc4)CC3)ccc2N1	x	5.3%[92.2 µM]	x	x	-18.5%[92.2 µM]
COc1ccc(-c2cc3ccc(F)cc3cn2)cc1	10.0%	-0.9%	u	27.2%	u
O=C(Nc1ccccc1C(=O)NCc1cccnc1)c1ccccc1F	3.7%	-0.8%	-9.0%	-1.1%	3.8%
Cc1cccc(NC(=O)c2cc3c(=O)n4cccc(C)c4nc3s2)c1C	2.4%	0.2%	x	-4.7%	2.8%
O=C(CSc1ccc(-c2ccc3c(c2)OCO3)nn1)Nc1nccs1	0.0%	-11.2%	-12.7%	2.2%	u
SMILES	Nrf2 ARE act	A549 viability	ELG1 repair inh	IDH1 R132H inh	Nrf2 block
COc1cc(-c2nc(-c3ccc4c(c3)-c3ccccc3S4(=O)=O)c(-c3ccccc3)[nH]2)cc(OC)c1O	-0.7%	-23.6%	4.61µM*	u	u
CCOC(=O)c1cc(-c2ccc(OC)cc2)n(CCC(=O)NCc2ccccc2OC)c1C	13.9%	2.7%	x	-6.7%	x
Nc1nc(NCc2ccc(Cl)c(Cl)c2)c2[nH]cnc2n1	x	5.8%	x	x	5.9%
Cc1ccc(-c2nnc(Nc3ccc(Br)cc3)c3ccccc23)cc1S(=O)(=O)N1CCOCC1	-0.7%	3.5%	x	-9.2%	x
COc1ccc(OC)c(NS(=O)(=O)c2ccc(NC(=O)C3COc4ccccc4O3)cc2)c1 (stereo not drawn)	0.2%	-20.1%	u	-0.4%	16.4µM*
CC(=O)c1c(C)nc(-c2ccccc2)nc1N	11.6%	-0.2%	u	0.1%	u
CCOc1ccc(CCNC(=O)CCc2nnc3ccc(N4CCCCC4)nn23)cc1OCC	-0.8%	-2.5%	u	-2.3%	-11.9%
COc1ccc(-n2nc(C(=O)NCC(=O)N3CCN(c4ccccc4)CC3)c3ccccc3c2=O)cc1OC	-0.7%	-8.2%	-2.3%	-6.6%	13.3%
COc1ccc(-c2ccc3c(=O)cc(-c4ccsc4)oc3c2)cn1	7.3%	-2.6%	-19.7%	-0.2%	u
CC(C)CCNC(=S)Nc1ccc([N+](=O)[O-])cc1	5.4%	u	u	1.4%	u
CCOC(=O)C1=C(CN(CC)Cc2ccccc2)NC(=O)NC1c1ccc(OC(C)C)cc1 (stereo not drawn)	0.3%	u	x	-1.1%	18.4µM*
Cc1ccc2cc(C#N)c(NCCNC(=O)C3CC3)nc2c1C	-0.4%	-18.5%	20.6µM*	4.8%	7.31µM*
CC12CCC=CC1C(c1ccoc1)N(Cc1ccccc1)C2=O (stereo not drawn)	x	-0.6%	x	x	17.8%
Cc1cc(C(=O)N2CCN(c3cccc(Cl)c3)CC2)c2c(C)nn(-c3ccccc3Cl)c2n1	-0.2%	-26.8%	x	-6.6%	18.4µM*
Cc1ccc(NC(=O)CSc2nc(-c3ccco3)nc3cc(=O)[nH]n23)cc1C	u	14.5%	x	10.9%	u
Nc1cc(S(=O)(=O)N2CCN(S(=O)(=O)c3ccc4c(c3)OCCO4)CC2)ccn1	x	-0.4%	x	x	2.3%
O=C(CCS(=O)(=O)c1cccs1)Nc1ccc(C(=O)NCc2cccs2)cc1	-0.3%	5.0%	16.4µM*	3.7%	x
COc1cccc(C(C)NC(=O)Nc2ccccc2Cl)c1 (stereo not drawn)	-2.5%	3.3%	-14.5%	6.1%	10.3µM*
O=C(Nc1ccc(N2CCOCC2)c(S(=O)(=O)Nc2ccccc2Cl)c1)c1ccccc1	-0.2%	-7.8%	18.3µM*	-13.0%	16.4µM*
CC[n+]1c(C=C2C=C(C)OC(C)=C2)sc2ccccc21	22.2%	2.91µM*	u	8.2%	0.731µM*
CCOC(=O)C1=C(COC(=O)CCOc2ccc(C)cc2)NC(=O)NC1C (stereo not drawn)	u	-4.3%	25.9µM*	6.3%	-16.3%
CCC(CC)C(=O)N(CCc1ccc(OC)cc1)Cc1nc2ccccc2c(=O)[nH]1	2.0%	-13.4%	23.1µM*	-0.4%	u

Screens (PubChem)
